In the library only some 2% were active in any assay of this set; here they are far more common.
Shn3 3UTR inh: inhibitors of Schnurri-3 3'UTR reporter in osteoblasts. 0.52% of 360,000 active. Clone20 osteoblast Shn3 3'UTR firefly luciferase, 24 h. inhibition, % at 12.5 µM;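 active means mean inhibition of at least 75% with every replicate also reaching 75%; inconclusive means mean inhibition at least 75% but some replicate below; inactive means mean inhibition below 75%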;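 further: 0% = median of neutral control wells and 100% = pilot-screen positive control compound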
Jurkat NFkB inh: lowers PMA/ionomycin-induced NF-kB signal in Jurkat cells. 0.53% of 330,000 active. PMA/ionomycin-induced NF-kB luciferase reporter, luminescence. inhibition, % at 4 µM. AID 435003; in the data active means inhibition above about 50%
Calb FLC: C. albicans growth modulation with fluconazole | C. albicans CaCi-2 (fluconazole-resistant clinical isolate) + fluconazole, Alamar Blue growth, 48 h | growth inhibition, % (no concentration beside the values) | 0.57% of 300,000 active;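 active means growth inhibition above about 58% in most replicates, limit read from the data, passing the limit was not always enough; inconclusive means exactly half the replicates above a set limit; inactive means most replicates below a set limit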;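 further: all wells also contain fluconazole at 8 µg/ml as a sub-toxic cotreatment; 0% = median of DMSO wells and 100% = median of geldanamycin control wells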
Beta apoptosis: beta cell apoptosis inhibition | protection from apoptosis, % (concentration not given with the values) | INS-1E cytokine-induced death, ATP luminescence, 48 h; percent of positive-control rescue, neutral wells zero | 0.8% of 300,000 active;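 active means Every replicate reaches about 75%, or at least half do and their mean reaches it too, limit read from the data; inconclusive means At least half of replicates reach the limit but their mean does not; inactive means Under half of replicates reach the limit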;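 further: 0% = cytokine-treated negative control wells and 100% = positive control rescue; higher means more ATP so stronger rescue from cytokine killing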
697 NFkB inh: inhibitors of the PMA/ionomycin-induced NF-kB reporter in 697 B cells; AID 435022; 697 B-cell NF-kB luciferase reporter, 16 h; 0.33% of 330,000 active; inhibition, % at 4 µM; in the data active means inhibition above about 35%
Jurkat NFkB conf: inhibitors of the PMA/ionomycin-induced NF-kB reporter in Jurkat cells, retest | Jurkat NF-kB luciferase, 16 h | shares compounds with Jurkat NFkB inh | inhibition, % at 4 µM | 27% of 2,700 active | AID 435020;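 active means inhibition reaching about 45% at 4 µM in either replicate, limit read from the data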;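 further: plate controls were PMA/ionomycin stimulated DMSO wells for no effect and unstimulated DMSO wells for full effect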
Active calls of the source: *; u = inconclusive; x = not tested or not shown.

SMILES	Shn3 3UTR inh	Jurkat NFkB inh	Calb FLC	Beta apoptosis	697 NFkB inh	Jurkat NFkB conf
COc1ccc(-c2c(C)nc3c(-c4ccc(F)cc4)cnn3c2N)cc1	-77	-183	-1	2	-207	-73
CN1/C(=C\C=N\NC(=O)c2cccnc2)C(C)(C)c2ccccc21	2	7	22	37	4	x
COC(=O)c1c(NC(=O)C2Cc3ccccc3C(=O)O2)sc2c1CCCC2 (stereo unspecified)	20	4	45	12	-15	x
O=C(N[C@@H]1c2ccccc2CC[C@@H]1OCc1ccccc1)c1ccc(C(F)(F)F)cc1	19	x	x	x	8	x
O=C(Nc1cccc(Br)c1)c1cc2ccccc2o1	-68	-110	-20	-8	-72	x
CCN(CC)S(=O)(=O)c1ccc(N2CCOCC2)c(NC(=O)c2cc3ccccc3o2)c1	12	x	x	x	x	x
O=C1C(Nc2cccc(O)c2)=C(N2CCCCC2)C(=O)c2ccccc21	5	-5	2	x	-17	x
CCc1ccc(NC(=O)c2noc3c2CCCCC3)cc1	-97	-245	-3	0	-224	-146
CCC(=O)Nc1ccc(C(=O)OCc2ccccc2)cc1	-5	-11	5	-1	-28	x
CC1C(=O)N2CCCc3cc(NC(=O)C(=O)NCc4ccccn4)cc1c32 (stereo unspecified)	-7	6	-1	-2	4	x
CCc1ccc(C2=NN(S(C)(=O)=O)C(c3cccs3)C2)cc1 (stereo unspecified)	-17	-182	-1	3	-231	-65
C/C=C/COC(=O)c1[nH]c2c(c1C)C(=O)CC(c1ccco1)C2 (stereo unspecified)	73	59*	0	31	-25	43*
CCOC(=O)c1ccc(NC(=O)c2nc[nH]c2C(=O)NCCCCNC(=O)c2[nH]cnc2C(=O)Nc2ccc(C(=O)OCC)cc2)cc1	45	67*	x	54	9	23
COc1ccc(N/N=C/c2c(C(=O)O)ccc3ccccc23)cc1	93*	54*	2	116*	-9	42
CCCCC(=O)NC(c1ccc(N(CC)CC)cc1)c1ccc2cccnc2c1O (stereo unspecified)	94*	64*	121*	89*	-35	76*
CCOc1ccc(NS(=O)(=O)c2cc(NC(=O)c3ccc(C)cc3)ccc2Cl)cc1	8	53*	0	28	-148	34
CCCOCCOC(=O)c1[nH]c2c(c1C)C(=O)CC(c1cc(OC)ccc1OC)C2 (stereo unspecified)	29	72*	5	42	-46	35
Cc1cccc(NC(=O)CSCC(=O)N(C)Cc2c(F)cccc2Cl)c1	15	12	-4	-7	7	x
OC(CN1C2=NCCN2c2ccccc21)c1ccc2c(c1)OCO2 (stereo unspecified)	-8	63*	-3	-1	-1	12
C/C(=N\Nc1cccc2cccnc12)c1ccc[nH]1	-82	-216	-7	-2	-147	-2
Cc1cccn2cc(-c3ccc(Cl)cc3)nc12	-53	-194	-34	3	-241	-111
Cc1cc(OCC(=O)NC(C)c2ccccc2)ccc1[N+](=O)[O-] (stereo unspecified)	19	-1	-5	2	9	x
COc1cc(CCC(=O)Nc2nnc(C)s2)cc(OC)c1OC	-11	52*	-1	x	-36	27
CCOC(=O)N1CCN(C(=O)c2ccc(Cl)c(S(=O)(=O)N3CCOCC3)c2)CC1	-2	15	-10	-1	-11	x
N#Cc1ccc(C(=O)N2CCCCC2c2cc(C(=O)Nc3ccccc3Cl)no2)cc1 (stereo unspecified)	2	x	x	x	x	x
SMILES	Shn3 3UTR inh	Jurkat NFkB inh	Calb FLC	Beta apoptosis	697 NFkB inh	Jurkat NFkB conf
Cc1cn(C2CCCCO2)c(=O)[nH]c1=O (stereo unspecified)	-35	x	x	x	x	x
c1ccc(CNc2ncnc3sccc23)cc1	57	14	21	38	-32	x
COc1cccc(/C=N/Nc2ncnc(Cl)c2N)c1O	72	56*	0	127*	-85	13
Cc1ccc(O)c(NC(=S)NC(=O)c2ccccc2Cl)c1	-15	-23	-7	-7	-2	x
C=C(C)COc1ccc(-c2n[nH]c(C)c2-c2ccc(OC)c(OC)c2)c(O)c1	16	67*	1	21	-13	50*
Cn1c(/C=C/c2ccc([N+](=O)[O-])o2)nc2ccccc2c1=O	96*	82*	4	106*	-35	26
CCOC(=O)c1c(NC(=O)c2nn(CC)cc2Br)c(C#N)nn1-c1ccccc1	13	5	8	12	-10	x
Cc1nc(Nc2ccc(Cl)cc2)c2nnn(Cc3ccccc3)c2n1	7	7	25	8	20	x
Cc1cc(N/C=C/C(=O)c2ccccc2)ccc1Br	-33	-167	2	6	-248	-120
Cc1cc(NC(=O)CSc2ccc(-c3nc4cc(C)c(C)cc4[nH]3)cn2)no1	-43	-175	-8	26	-32	-86
Cc1c(C(=O)OCC2CCCO2)[nH]c2c1C(=O)CC(c1ccco1)C2 (stereo unspecified)	7	55*	11	3	-12	-3
Cc1cccc(C(=O)Nc2sc3c(c2C#N)CCCCC3)c1	-18	-169	-1	8	-195	-126
CCCc1cc(=O)oc2cc(OCC(=O)Nc3ccc(S(N)(=O)=O)cc3)ccc12	-1	-9	2	-6	9	x
CCn1c(/C=C/c2ccccc2)nc2ccccc21	4	-170	32	26	-135	-134
CCN(CC(=O)NCc1cccs1)C(=O)CCCOc1ccc(C(C)(C)C)cc1	36	1	x	0	-24	x
O=C(Nc1nc(-c2ccccn2)cs1)c1ccc(Cl)s1	90*	65*	-3	92*	-98	44
COc1ccc(/C=C2\CC/C(=C\c3ccc(OC)c(OC)c3)C2=O)cc1OC	-37	-2	-13	1	-18	x
COc1ccc(NC(=O)c2cccc(S(=O)(=O)NCc3ccccc3)c2)cc1S(N)(=O)=O	-6	19	x	0	6	x
CN(C)c1ccc(N=Nc2cccc(F)c2)cc1	-20	-244	-20	6	-90	-102
CCOc1ncccc1C(=O)NCC(c1ccccc1)N(C)C (stereo unspecified)	12	-27	-14	-30	-12	x
O=C(NCCc1ccc(F)cc1)N[C@@H](Cc1ccccc1)C(=O)O	4	5	1	-5	8	x
COc1ccc(S(=O)(=O)/N=C2\C=C(Nc3ccc(O)cc3)C(=O)c3ccccc32)cc1	97*	74*	-9	111*	9	83*
Cc1ccc(NC(=O)c2ccc([N+](=O)[O-])o2)cc1C	50	47	117*	x	-3	x
COc1ccc([C@]2(C(C)C)ON(c3ccccc3C(F)(F)F)C2=O)cc1	-26	0	x	-1	7	x
CCCC1=Nc2cc(C(=O)NCCCOC(C)C)ccc2Sc2ccccc21	34	46	-6	-4	-90	x
COc1ccccc1-[n+]1c(C)cc(/C=C2\Sc3ccccc3N2C)cc1C	78	93*	-9	110*	2	11
CCOC(=O)c1sc(NC(=O)c2ccc(Cl)s2)cc1C	-61	-195	-7	x	-113	-58

High-throughput results (PubChem)
